Results reported in PubChem BioAssay (Tox21).
Several values for one entry are separate records, joined by “and”; a condition that tells them apart may be missing. Identical values can stand only once. Records with an inconclusive call do not appear. Where a call stands in place of a potency, no number is given. Activity calls are given as the source filed them. Unless noted, the call rests on the fitted dose curve; in most records, active means well fitted curve in the direction sought with a large enough effect in the repeat runs; inconclusive means weak or mixed curves; inactive means no such curve, though single readings can be large; an effect the other way counts as inactive or inconclusive.

How the values were obtained:
[1] = qHTS assay for small molecules that induce genotoxicity in human embryonic kidney cells expressing luciferase-tagged ATAD5 (AID 651632); further: nearly all actives have a fitted effect of over 15% in size
Outline: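 Concentration-response screen for ATAD5 upregulation in HEK293T luciferase reporter cells; 16 hr treatment at 37C, then luminescence after 30 min with Amplite at room temperature.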

[2] = qHTS assay for small molecules that induce genotoxicity in human embryonic kidney cells expressing luciferase-tagged ATAD5 - cell viability (AID 651634; calls by dose curve; further: nearly all actives have a fitted effect of over 25% in size)
Outline: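 15.5 hr compound or vehicle exposure of HEK293T cells expressing luciferase-tagged ATAD5 at 37C; live-cell protease activity is read by fluorescence after 30 min of CellTiter-Fluor.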

[3] = qHTS assay for small molecule disruptors of the mitochondrial membrane potential - cell viability (AID 720634; calls by dose curve;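 further: human HepG2 liver cancer cells; series mostly up to about 83 µM; nearly all actives have a fitted effect of over 20% in size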)
Outline: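 In this qHTS format, HepG2 cells plated overnight were pinned with compound, incubated 1 hr, and assayed for ATP luminescence with CellTiter-Glo after m-MPI dye addition.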

[4] = qHTS assay for small molecule disruptors of the mitochondrial membrane potential (AID 720635); further: potency means the concentration at half of the fitted maximal effect
Outline: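 HepG2 cells exposed to compound 1 hr at 37C, then Mito-MPS dye 30 min. Ratio read of aggregate (540/590 nm) versus monomer (490/535 nm) fluorescence.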

[5] = qHTS assay to test for compound auto fluorescence at 590 nm (red) in HepG2 cells (AID 720674)
Outline: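 Fluorescence at 590 nm emission following 540 nm excitation was recorded from HepG2 wells one hour after compound transfer, with DMSO-only wells as vehicle and Rose Bengal sodium equivalency as the scale.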

[6] = qHTS assay to test for compound auto fluorescence at 535 nm (green) in HepG2 cells (AID 720675)
[7] = qHTS assay to test for compound auto fluorescence at 460 nm (blue) in HEK293 cells (AID 720678)
Outline: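 Blue read-out at excitation 405 nm and emission 460 nm follows overnight compound exposure of HEK293 cells at 37C in 5% CO2. Activity is given as auto fluorescence equivalency to triamterene.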

[8] = qHTS assay to test for compound auto fluorescence at 590 nm (red) in HEK293 cells (AID 720679)
Outline: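 Red channel, Ex/Em 540/590nm; signal expressed as equivalency to Rose Bengal sodium. HEK293, 2,000 cells/well, 10% dialyzed FBS; 23 nL compound pinned after 4-5 hr attachment; overnight 37C/5% CO2 before reading.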

[9] = qHTS assay for small molecule agonists of the p53 signaling pathway - cell viability (AID 651633; calls by dose curve;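 further: p53RE-bla HCT reporter cells with a stable beta-lactamase p53 reporter; series mostly up to about 83 µM; nearly all actives have a fitted effect of over 30% in size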)
Outline: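 p53RE-bla cells were treated with compound for 16 hours at 37 C. Cytotoxicity was then measured as CellTiter-Glo luminescence after 30 min at room temperature.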

With `CCCCN(CCCC)SN(C)C(=O)Oc1cccc2c1OC(C)(C)C2` the outcome [1] was “inactive”, the outcome [2] was “inactive” and the Potency [3] was “inactive”. The Potency [4] was 62.1 µM (active), the outcome [5] was “inactive” and the outcome [6] was “inactive”. For the same compound, the outcome [7] was “inactive” and the outcome [8] was “inactive”.

With `O=NN1CCCC1` the outcome [1] was “inactive”, the outcome [2] was “inactive” and the Potency [3] was “inactive”. The Potency [4] was “inactive”, the outcome [5] was “inactive” and the outcome [6] was “inactive”. The outcome [7] was “inactive” and the outcome [8] was “inactive”.

With `C#CC(C)(C)NC(=O)c1cc(Cl)cc(Cl)c1` the outcome [1] was “inactive”, the outcome [2] was “inactive” and the Potency [3] was “inactive”. The Potency [4] was “inactive”, the outcome [5] was “inactive” and the outcome [6] was “inactive”. For the same compound, the outcome [7] was “inactive” and the outcome [8] was “inactive”.

In the case of `O=C1CCCN1`, the outcome [1] is reported as “inactive”, the outcome [2] is reported as “inactive” and the Potency [3] is reported as “inactive”. The Potency [4] was “inactive”, the outcome [5] was “inactive” and the outcome [6] was “inactive”. The outcome [7] was “inactive” and the outcome [8] was “inactive”.

For `Nc1ccc(Br)cc1`, the outcome [1] was “inactive”, the outcome [2] was “inactive” and the Potency [3] was “inactive”. The Potency [4] was “inactive”, the outcome [5] was “inactive” and the outcome [6] was “inactive”. For the same compound, the outcome [7] was “inactive” and the outcome [8] was “inactive”.

In the case of `CC(C)(C)OOC(=O)c1ccccc1`, the outcome [1] is reported as “inactive”, the outcome [2] is reported as “inactive” and the Potency [3] is reported as “inactive”. For the same compound, the Potency [4] was “inactive”, the outcome [5] was “inactive” and the outcome [6] was “inactive”. The outcome [7] was “inactive” and the outcome [8] was “inactive”.

For `Clc1cccc(Cl)c1Cl`, the outcome [9] was “inactive”, the outcome [2] was “inactive” and the Potency [3] was “inactive”. The Potency [4] was “inactive”, the outcome [5] was “inactive” and the outcome [6] was “inactive”. For the same compound, the outcome [7] was “inactive” and the outcome [8] was “inactive”.

For `CON(C)C(=O)Nc1ccc(Cl)c(Cl)c1`, the outcome [1] was “inactive”, the outcome [2] was “inactive” and the Potency [4] was 61.4 µM (active) and 43.3 µM (active). The outcome [5] was “inactive”, the outcome [6] was “inactive” and the outcome [7] was “inactive”. For the same compound, the outcome [8] was “inactive”.

For `CC(C)OC(=O)Nc1ccccc1`, the outcome [1] was “inactive”, the outcome [2] was “inactive” and the Potency [3] was “inactive”. The Potency [4] was “inactive”, the outcome [5] was “inactive” and the outcome [6] was “inactive”. The outcome [7] was “inactive” and the outcome [8] was “inactive”.

With `C=CCO` the outcome [1] was “inactive”, the outcome [2] was “inactive” and the Potency [3] was “inactive”. The Potency [4] was “inactive”, the outcome [5] was “inactive” and the outcome [6] was “inactive”. The outcome [7] was “inactive” and the outcome [8] was “inactive”.

In the case of `COC(=O)NC(=S)Nc1ccccc1NC(=S)NC(=O)OC`, the outcome [1] is reported as “inactive”, the outcome [2] is reported as “inactive” and the Potency [3] is reported as “inactive”. For the same compound, the Potency [4] was “inactive”, the outcome [5] was “inactive” and the outcome [6] was “inactive”. For the same compound, the outcome [7] was “inactive” and the outcome [8] was “inactive”.

In the case of `O=Cc1cccc(Oc2ccccc2)c1`, the outcome [1] is reported as “inactive”, the outcome [2] is reported as “inactive” and the Potency [3] is reported as “inactive”. The outcome [5] was “inactive”, the outcome [6] was “inactive” and the outcome [7] was “inactive”. For the same compound, the outcome [8] was “inactive”.

For `[O-][Cl+2]([O-])O`, the Potency [3] was “inactive”, the Potency [4] was “inactive” and the outcome [5] was “inactive”. The outcome [6] was “inactive”, the outcome [7] was “inactive” and the outcome [8] was “inactive”.

In the case of `CCC12COCN1COC2`, the outcome [1] is reported as “inactive”, the outcome [9] is reported as “inactive” and the outcome [2] is reported as “inactive”. The Potency [3] was “inactive”, the outcome [5] was “inactive” and the outcome [6] was “inactive”. The outcome [7] was “inactive” and the outcome [8] was “inactive”.

For `CCC(C)(CC)c1cc(NC(=O)c2c(OC)cccc2OC)on1`, the outcome [1] was “inactive”, the outcome [2] was “inactive” and the Potency [3] was “inactive”. For the same compound, the Potency [4] was 27.4 µM (active) and 20.9 µM (active), the outcome [5] was “inactive” and the outcome [6] was “inactive”. For the same compound, the outcome [7] was “inactive” and the outcome [8] was “inactive”.

With `CC1C=[C-]C=C1.[C-]#[O+].[C-]#[O+].[C-]#[O+].[Mn]` the outcome [1] was “inactive”, the outcome [2] was “inactive” and the Potency [3] was “inactive”. The Potency [4] was “inactive”, the outcome [5] was “inactive” and the outcome [6] was “inactive”. For the same compound, the outcome [7] was “inactive” and the outcome [8] was “inactive”.

With `Cc1cc(-c2cc(C)c(N)c(C)c2)cc(C)c1N` the outcome [1] was “inactive”, the outcome [2] was “inactive” and the Potency [3] was “inactive”. The outcome [5] was “inactive”, the outcome [6] was “inactive” and the outcome [7] was “inactive”. For the same compound, the outcome [8] was “inactive”.

In the case of `Clc1ccccc1Cl`, the outcome [1] is reported as “inactive”, the outcome [2] is reported as “inactive” and the Potency [3] is reported as “inactive”. The Potency [4] was “inactive”, the outcome [5] was “inactive” and the outcome [6] was “inactive”. For the same compound, the outcome [7] was “inactive” and the outcome [8] was “inactive”.

In the case of `CC(Oc1ccc(Cl)cc1Cl)C(=O)O` (stereo not drawn), the outcome [1] is reported as “inactive”, the outcome [9] is reported as “inactive” and the outcome [2] is reported as “inactive”. The outcome [5] was “inactive”, the outcome [6] was “inactive” and the outcome [7] was “inactive”. For the same compound, the outcome [8] was “inactive”.

In the case of `C1CN2CCN1CC2`, the outcome [1] is reported as “inactive”, the outcome [9] is reported as “inactive” and the outcome [2] is reported as “inactive”. For the same compound, the outcome [5] was “inactive”, the outcome [6] was “inactive” and the outcome [7] was “inactive”. The outcome [8] was “inactive”.

In the case of `COP(N)(=O)SC` (stereo not drawn), the outcome [1] is reported as “inactive”, the outcome [2] is reported as “inactive” and the Potency [3] is reported as “inactive”. The Potency [4] was “inactive”, the outcome [5] was “inactive” and the outcome [6] was “inactive”. For the same compound, the outcome [7] was “inactive” and the outcome [8] was “inactive”.

For `CN(C)[C@@H]1C(=O)C(C(N)=O)=C(O)[C@@]2(O)C(=O)C3=C(O)c4c(O)cccc4[C@@](C)(O)[C@H]3C[C@@H]12`, the outcome [9] was “inactive”, the outcome [2] was “inactive” and the Potency [3] was “inactive”. The outcome [5] was “inactive”, the outcome [6] was “inactive” and the outcome [7] was “inactive”. The outcome [8] was “inactive”.

With `CC(=O)C=C(C)C` the outcome [1] was “inactive”, the outcome [2] was “inactive” and the Potency [3] was “inactive”. For the same compound, the Potency [4] was “inactive”, the outcome [5] was “inactive” and the outcome [6] was “inactive”. For the same compound, the outcome [7] was “inactive” and the outcome [8] was “inactive”.

With `CCNc1nc(NC(C)C)nc(SC)n1` the outcome [1] was “inactive”, the outcome [2] was “inactive” and the Potency [3] was “inactive”. For the same compound, the outcome [5] was “inactive”, the outcome [6] was “inactive” and the outcome [7] was “inactive”. For the same compound, the outcome [8] was “inactive”.

For `c1ccc(-c2ccccc2)cc1`, the outcome [1] was “inactive”, the outcome [2] was “inactive” and the Potency [3] was “inactive”. The Potency [4] was “inactive”, the outcome [5] was “inactive” and the outcome [6] was “inactive”. The outcome [7] was “inactive” and the outcome [8] was “inactive”.

With `CCCCCCCCCCCC#N` the outcome [1] was “inactive”, the outcome [2] was “inactive” and the Potency [3] was “inactive”. For the same compound, the Potency [4] was “inactive”, the outcome [5] was “inactive” and the outcome [6] was “inactive”. For the same compound, the outcome [7] was “inactive” and the outcome [8] was “inactive”.

In the case of `O=c1ccc(=O)[nH][nH]1`, the outcome [2] is reported as “inactive”, the Potency [3] is reported as “inactive” and the Potency [4] is reported as “inactive”. The outcome [5] was “inactive”, the outcome [6] was “inactive” and the outcome [7] was “inactive”. For the same compound, the outcome [8] was “inactive”.

For `C[C@]12CC[C@H]3[C@@H](CC[C@@]45O[C@@H]4C(O)=C(C#N)C[C@]35C)[C@@H]1CC[C@@H]2O`, the outcome [1] was “inactive”, the outcome [9] was “inactive” and the outcome [2] was “inactive”. For the same compound, the Potency [3] was “inactive”, the outcome [5] was “inactive” and the outcome [6] was “inactive”. The outcome [7] was “inactive” and the outcome [8] was “inactive”.

In the case of `Cc1[nH]c(=O)n(C(C)(C)C)c(=O)c1Cl`, the outcome [1] is reported as “inactive”, the outcome [2] is reported as “inactive” and the Potency [3] is reported as “inactive”. The Potency [4] was “inactive”, the outcome [5] was “inactive” and the outcome [6] was “inactive”. The outcome [7] was “inactive” and the outcome [8] was “inactive”.

In the case of `C1CC2OC2CC1C1CO1` (stereo not drawn), the outcome [1] is reported as “inactive”, the outcome [2] is reported as “inactive” and the Potency [3] is reported as “inactive”. For the same compound, the Potency [4] was “inactive”, the outcome [5] was “inactive” and the outcome [6] was “inactive”. The outcome [7] was “inactive” and the outcome [8] was “inactive”.

With `CCN(CC)c1ccccc1` the outcome [1] was “inactive”, the outcome [9] was “inactive” and the outcome [2] was “inactive”. The Potency [3] was “inactive”, the outcome [5] was “inactive” and the outcome [6] was “inactive”. For the same compound, the outcome [7] was “inactive” and the outcome [8] was “inactive”.
